Experimental data as given in the supplement of paper PMC6555819.

Legend:
Test in all cases: PBM binding z-score (relative to random genomic background probes); higher = stronger binding; sequences stand for … in GC…GCGATTGACAGCGTAGAATGAAGG
[1] = test system: RARb homodimer (NR concentration 270 nM)
In short: (§1)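 Custom Agilent 4×180K protein-binding microarrays carried double-stranded probes, each with a 34-nt variable region. These regions held direct-repeat seeds, single-nucleotide variants, half-site ablations and random human genomic background sequences. Ligand-free nuclear receptor dimers were incubated on the arrays for 1 h, antibodies against each partner (one per run) detected binding, and scanned fluorescence was regression-normalized. Binding z-scores take the random background probes as reference.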

[2] = test system: RARg:RXRa (NR concentration 270 nM, RXRa partner concentration 90 nM)
In short: as §1

[3] = test system: RARg homodimer (NR concentration 270 nM)
In short: as §1

[4] = test system: RXRa DBDmut IVT, anti-RXR (DBD mutation: RXRa K156A/R161A, NR concentration 90 nM)
In short: as §1

[5] = test system: RXRa homodimer (NR concentration 180 nM)
In short: as §1

[6] = test system: THRa:RXRa (NR concentration 90 nM, RXRa partner concentration 90 nM)
In short: as §1

[7] = test system: THRa homodimer (NR concentration 90 nM)
In short: as §1

[8] = test system: VDR:RXRa (NR concentration 270 nM, RXRa partner concentration 90 nM)
In short: as §1

[9] = test system: VDR homodimer (NR concentration 270 nM)
In short: as §1

| Sequence | PBM binding z-score [1] | PBM binding z-score [2] | PBM binding z-score [3] | PBM binding z-score [4] | PBM binding z-score [5] | PBM binding z-score [6] | PBM binding z-score [7] | PBM binding z-score [8] | PBM binding z-score [9] |
| --- | --- | --- | --- | --- | --- | --- | --- | --- | --- |
| CAGCCTTGGTCAGGGCCAGTATAGGAGGAACGTT | 0.149 | -0.144 | 0.23 | -1.06 | -0.491 | -0.654 | -0.63 | -0.707 | -0.985 |
| ATCTCTGGGTAACCAAGTTCAGTGAATGCCGAAC | 1.28 | 0.665 | 0.596 | 0.665 | 0.412 | 1.46 | 0.335 | 4.32 | 2.64 |
| GATACAGGGTCAAGGCCAGAGTGCGCGTATTGAT | 3.82 | 5.48 | 5.27 | 2.42 | 5.94 | 3.42 | 1.27 | 4.23 | 2.96 |
| GCTATTAGTTAAAAGGGCAACCGAATGATTCTCG | 2.21 | 1.08 | 1.32 | 0.572 | 0.904 | 0.641 | -0.221 | 0.193 | 0.339 |
| CCGACTGGGGCAAAGGTTACCCTACTCAGTACGA | 1.96 | 3.01 | 1.49 | -0.029 | 3.13 | 1.72 | 0.249 | 1.23 | 0.136 |
| CGTCCAAGTTCAACTAAGGTAACGTAAAGCACGC | 2.73 | 3.63 | 3.97 | 4.54 | 2.79 | 5.06 | 2.45 | 4.16 | 4.43 |
| CGGCCAAGGTCAATGCTAGGTCAGTGAAAGCATT | 4.9 | 7.57 | 6.96 | 3.65 | 5.16 | 4.29 | 2.46 | 4.95 | 2.22 |
| CAAACTAGGTCACCGGAAGGTTAAAGTCCGCATG | 4.56 | 6.51 | 5.79 | 2.08 | 4.2 | 3.84 | 2.36 | 4.29 | 1.28 |
| CCGACTGGGGCAAGGTTACCATTACGCACAGCCA | 1.42 | 0.911 | 1.17 | -0.427 | 1.03 | 1.09 | 0.435 | 0.00135 | 0.338 |
| GGAACGAGGGCAAGTTGGTAGCAGAGTTTGATGG | 1.6 | 1.27 | 2.08 | 2.05 | 0.826 | 1.41 | 0.26 | 1.03 | 1.91 |
| TCATATCGGTAAACAGGTGAAAGTCCGTAAGTTA | 0.664 | 0.475 | 0.211 | 1.26 | 0.834 | 0.552 | 0.248 | 0.935 | 0.533 |
| TCTAGTTGGTCAAAGGTCACACAATCGAAATGCG | 5.17 | 7.33 | 7.01 | 1.98 | 8.48 | 4.11 | 2.21 | 5.52 | 3.09 |
| AGACAAAGTTCATCTAGGTAACGTAAGATATGCT | 4.12 | 5.68 | 5.87 | 5.05 | 4.64 | 3.07 | 0.133 | 5.16 | 5.21 |
| CCAGACAGGTGAAAGGTAACTCAGTCTGGTACGC | 0.781 | 1.39 | 0.817 | 0.137 | 2.13 | 0.824 | -0.156 | 0.989 | -0.251 |
| ACAGACAGGTAATGAAGGTAACTCAGGCTATCAT | 0.185 | 0.351 | 0.385 | -0.156 | 0.59 | 1.14 | 0.263 | 0.244 | -0.0776 |
| CGAACTAGGTCAAAACAGGACAGTGAAGGATGAT | 2.27 | 3.48 | 3.77 | 1.49 | 2.25 | 4.13 | 0.485 | 1.99 | 0.573 |
| TCTGCTAGGTCAGATGGTCAGCTAACGAGCTGCC | 2.5 | 3.25 | 4.16 | 0.506 | 1.84 | 1.51 | -0.192 | 0.133 | -0.819 |
| CGAACCAGGTCATTGACAGGACAGTGAATAGTAA | 2.5 | 4.94 | 4.22 | 3.22 | 3.57 | 3.31 | 1.84 | 2.85 | 1.8 |
| CGAACTAGGTCATTGACAGGACAGTGACTAGTAA | 2.75 | 4.69 | 4.28 | 2.44 | 2.69 | 2.84 | 0.58 | 2.42 | 1.07 |
| TAGCCTAGGTCATTGGGCCAGTAAAGTACGCATC | 2.78 | 3.91 | 4.25 | 1.61 | 3.1 | 2.69 | 0.775 | 2.08 | 1.48 |
| CGAACTAGGTCAGAACACGACAGTGAAGGATGAT | 1.84 | 2.55 | 3.06 | 0.593 | 1.39 | 1.31 | 0.186 | 0.217 | -0.122 |
| CGTCCAAGGTCAGCAGGTCAGTTAAAGCGACGTG | 5.1 | 6.48 | 7.2 | 2.34 | 5.18 | 4.27 | 2.96 | 4.23 | 1.71 |
| CGTCCAAGGTCAATGCTAGGTCAGCGAAAGCATT | 4.51 | 7.74 | 7.14 | 3.47 | 5.38 | 4.61 | 3.1 | 4.93 | 3.23 |
| TCTCGGAGGACACGAAGGTCAGAGCCTTCCAGAG | 3.54 | 3.52 | 4.07 | 0.518 | 2.04 | 2.66 | 0.555 | 2.42 | 1.24 |
| ATATGTATGTTAGCTGGGGTCATTCAGACTAGGC | 3.35 | 3.62 | 2.31 | 2.11 | 5.39 | 4.27 | 2.96 | 5.07 | 4.67 |
| AGAATGAGGTTACCAATGATCAGGGAAACGCTTG | 0.796 | 2.23 | 1.63 | 0.994 | 2.62 | 2.61 | 0.788 | 1.18 | 0.0566 |

| Sequence | PBM binding z-score [1] | PBM binding z-score [2] | PBM binding z-score [3] | PBM binding z-score [4] | PBM binding z-score [5] | PBM binding z-score [6] | PBM binding z-score [7] | PBM binding z-score [8] | PBM binding z-score [9] |
| --- | --- | --- | --- | --- | --- | --- | --- | --- | --- |
| TCAGACAGGTGAAGGTAACTCAGGTACGCAGTCG | 1 | 0.581 | 0.551 | 1.37 | 0.995 | 1.48 | 0.516 | 0.943 | 0.357 |
| ATCTCTAGGTAAAGATAGTTCAGTGTATGCAAAT | 1.22 | 0.725 | 0.952 | 0.412 | 0.465 | 1.05 | 0.467 | 0.93 | 0.96 |
| AGAATGAGGTGAAGATCAGGGAAACAGAATACAT | 0.949 | 1.15 | 1.09 | -0.551 | 1.05 | 2.77 | 1.32 | 0.178 | 0.103 |
| CCTAGCAGGCCAATCTGGGCCACTCAAGGCTTGA | -0.384 | -0.481 | -0.168 | -0.177 | -0.923 | 1.24 | -0.893 | -0.783 | -1.12 |
| ATCTCTAGGTAAAAGATCAGTGAATCCCGAGGAT | -0.353 | 0.381 | 0.48 | -0.342 | 0.281 | 0.298 | 0.125 | -0.291 | -0.0729 |
| AGAACGAGGGCACGCTGAGTTGATCGCAGAGTAG | 1.14 | 2.19 | 2.41 | 1.74 | 1.27 | 1.85 | -0.239 | 2.12 | 1.73 |
| CCGCCTGGGGCATAAGGTTACCATAAGCCAGCCC | 1.94 | 1.82 | 1.11 | -0.905 | 1.07 | 1.99 | 1.33 | 0.151 | -0.126 |
| ACTAGCAGGCCACGGGTCACTCAAGATTAGTCCG | 2.64 | 2.22 | 2.04 | 0.0998 | 2.18 | 1.85 | 0.298 | 1.2 | 0.215 |
| GCTATTAGTTGAAAGGGCAACCTAATGATTCTCG | 2.01 | 1.35 | 1.38 | 0.966 | 1.24 | 0.901 | -0.0101 | 0.478 | 0.284 |
| TTACCAAGGTGAGCTGAGGTCGTTGTTCCAACTC | 1.84 | 1.31 | 0.592 | 0.437 | 1.42 | 4.75 | 2.02 | 4.15 | 2.12 |
| TCATATAGGAAAAGGTGAAAGTCGAACGATATGA | 1.17 | 1.38 | 1.12 | 1.03 | 1.86 | 0.964 | -0.616 | 0.862 | 0.135 |
| AGTCAAAGTTCAGGACCAGGTAACGTAAAGCACG | 3 | 4.41 | 4.51 | 2.84 | 2.91 | 3.14 | 0.673 | 2.41 | 1.72 |
| CCTACTGGGCCAACGGTCATTGATTCCAATGCTC | 1.45 | 0.293 | 0.841 | -0.454 | -0.191 | -0.306 | -0.382 | -0.502 | -0.141 |
| ATCTCTAGGGAACAAGTTCAGTGAAAGAGAGGAC | 1.49 | 0.977 | 1.13 | 0.71 | 0.649 | 0.823 | 0.263 | 1.48 | 2.43 |
| ACTATTACTTGACTTAGGGCAACCGATACGACGC | 1.06 | 0.943 | 1.1 | 0.983 | 0.745 | 0.888 | 1.1 | 0.428 | 0.484 |
| AATACAGGGGCACTAGGCCAGAGTAGGTACGAAT | 0.82 | 0.814 | 0.835 | 0.764 | 0.611 | 0.473 | -0.285 | 0.171 | 0.185 |
| AATACAGGGTCATCGTAGGCCCGAGTACGCACAG | 3.43 | 5.52 | 5.24 | 3.34 | 6.9 | 3.72 | 1.41 | 4.95 | 3.29 |
| AGTCAAAGTTCAACTAGGTAACGTAAGATATGCT | 3.9 | 5.82 | 6.57 | 4.34 | 4.89 | 3 | 0.196 | 4.61 | 4.09 |
| CAAACTGGGTCAAGGTCAAAGTCGGTTTGTGCCA | 4.97 | 5.77 | 6.18 | 3.04 | 5.91 | 4.27 | 3.47 | 5.18 | 4.24 |
| TCTTGTAGATCAACACGAGGTTAAGAAAGATCGA | 0.596 | 0.823 | 0.361 | 0.555 | 1.07 | 1.57 | 0.0132 | 0.895 | 0.099 |
| TTACCAAGCTGAAAGGTCGTTGATGCACGCCTTG | 1.45 | 1.06 | 0.528 | -0.0422 | 2.04 | 0.936 | -0.608 | 1.07 | 0.539 |
| TCTGCTAGGTCAGTTGGTTAGCTAACGAGCTGCC | 2.11 | 2.15 | 2.76 | 0.517 | 0.728 | 1.15 | -0.142 | 0.227 | -0.573 |
| TGAATGTGGTTAAAGATCAGGGAACGTGGCGTCG | -0.107 | 0.0115 | -0.196 | -0.526 | 0.126 | -0.141 | -0.0512 | -0.219 | -0.00679 |
| AGAACGGGGGCACGCTGAGTTGATAGCAGAGTAG | 1.94 | 3.62 | 3.2 | 2.78 | 2.94 | 2.9 | 0.833 | 4.23 | 3.45 |
| CATAGAGGGTCAGCTAGGCCAGAGTAGGGACGGC | 3.06 | 3.83 | 4.33 | 0.356 | 3.3 | 2 | 0.171 | 2.69 | 0.395 |
| CGTCAAACTTCAAGGTAACGTAACAGAAAGCAGC | 0.274 | 0.163 | 0.537 | 0.306 | 0.376 | 1.73 | 1.11 | 0.0642 | -0.0172 |
